The values that follow come from PubChem BioAssay (NCATS).

“And” between values parts separate entries of the source, which are not always exact repeats. Equal values may be shown once. Unmarked numbers belong to inactive results. Unless noted, calls follow the shape of the dose curve; as a rule, active = well fitted curve in the direction sought with a large enough effect; inconclusive = small, poorly fitted or top-dose-only effect, or another doubt; inactive = no such curve, though single readings can be large; an effect the other way counts as inactive or inconclusive. Inconclusive results are not listed.

T1 sequence (P35557 whole entry, looked up): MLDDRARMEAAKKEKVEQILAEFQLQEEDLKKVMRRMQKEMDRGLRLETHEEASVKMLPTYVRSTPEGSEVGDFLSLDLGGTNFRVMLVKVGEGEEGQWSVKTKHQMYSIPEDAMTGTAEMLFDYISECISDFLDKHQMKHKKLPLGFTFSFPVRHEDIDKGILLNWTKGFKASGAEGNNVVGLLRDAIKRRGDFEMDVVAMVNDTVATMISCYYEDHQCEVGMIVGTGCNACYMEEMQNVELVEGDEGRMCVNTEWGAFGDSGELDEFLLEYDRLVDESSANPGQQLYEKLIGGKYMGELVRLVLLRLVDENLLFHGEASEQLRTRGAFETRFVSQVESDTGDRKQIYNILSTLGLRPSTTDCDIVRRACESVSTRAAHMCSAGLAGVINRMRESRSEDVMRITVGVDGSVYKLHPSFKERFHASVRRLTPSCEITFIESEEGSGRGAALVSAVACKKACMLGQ
T1 sequence (Q14397 whole entry, looked up): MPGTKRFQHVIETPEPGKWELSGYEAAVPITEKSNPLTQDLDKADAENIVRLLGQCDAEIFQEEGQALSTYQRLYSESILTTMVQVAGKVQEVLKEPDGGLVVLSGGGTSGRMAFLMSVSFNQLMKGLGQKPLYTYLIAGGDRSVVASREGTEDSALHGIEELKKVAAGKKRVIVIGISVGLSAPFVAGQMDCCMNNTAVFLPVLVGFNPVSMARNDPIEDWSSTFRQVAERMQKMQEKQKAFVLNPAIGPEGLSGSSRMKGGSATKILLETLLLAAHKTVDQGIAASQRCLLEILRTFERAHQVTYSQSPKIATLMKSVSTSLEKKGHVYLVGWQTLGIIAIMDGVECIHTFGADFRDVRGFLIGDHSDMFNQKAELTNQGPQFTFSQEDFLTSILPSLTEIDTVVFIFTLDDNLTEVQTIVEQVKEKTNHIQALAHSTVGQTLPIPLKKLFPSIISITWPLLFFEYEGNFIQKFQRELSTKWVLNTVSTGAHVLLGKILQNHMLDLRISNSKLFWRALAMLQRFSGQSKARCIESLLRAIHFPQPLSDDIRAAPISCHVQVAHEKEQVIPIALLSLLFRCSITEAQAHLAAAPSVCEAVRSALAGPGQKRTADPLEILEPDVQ

Test system in one assay: not listed separately
In words: qHTS for Activators of Parkin Expression: LOPAC Validation Assay (NLuc Reporter) (AID 720572). The settings on record: Parkin promoter NanoLuc reporter cells, luminescence, percent of positive control, DMSO as zero; series mostly up to 46.1 µM; activation: at the top concentration. Put shortly:
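Compound effects on Parkin promoter activity were measured as NanoLuc luminescence after 24 h at 37 C. The neuronal reporter line also carried FLuc, which was read first. LOPAC compounds were tested at 7 concentrations, with normalization to DMSO (0%) and positive control (100%).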
On the technique in general: qHTS replaces the single test concentration by a dilution series.
As to `NCCc1ccc(O)cc1`, the “activation” value is -1.72%.
Same read-out and setting: for `CC(C)(C)NCC(O)c1ccccc1Cl` (configuration not stated) the value was 0.846%; for `Cc1ncsc1CCCl`, -1.76%.

Test system in the next assay: not listed separately
As to the kind of experiment: qHTS assay for small molecule agonists of the antioxidant response element (ARE) signaling pathway measured by Nrf2-dependant transcriptional activity (AID 720636; active = well fitted curve in the direction sought with a large enough effect in the repeat runs; an effect the other way counts as inactive or inconclusive; also: % of control where 0% means no effect). The following applies: ARE-luc HepG2, Nrf2 luciferase reporter, 16 h; series mostly up to 92.4 µM; activation: at the top concentration. In outline:
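Nrf2-dependent transcription read as ONE-Glo luciferase signal from ARE-luc HepG2 reporter cells after 16 hr compound treatment at 37 C, 5% CO2, in assay medium with 1% dialyzed FBS.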
`COP(=S)(OC)Oc1ccc(SC)c(C)c1`: the “activation” value is 1.32%.
On the same count and under the same terms, the same measure for `NCCc1ccc(O)cc1`: -0.624%.
The same measure, in the same setting: the same measure for `Nc1ccccc1`: 0.83%; for `Nc1ccccc1C(=O)O`: 1.1%.
Same read-out and setting: the same measure for `CC(C)NC(C)C`: 0.187%; for `CC(C)(C)c1ccc(O)cc1`: -1.08%; for `COc1cc(OC)c(OC)cc1C=O`: -0.148%.
For the molecule `Nc1nc(N)nc(NC2CC2)n1`, the “activation” value is -0.378%.

Test system in a further assay: not listed separately
As to the kind of experiment: qHTS assay for small molecule antagonists of the retinoid-related orphan receptor gamma (ROR-gamma) signaling pathway - cell viability counter screen (AID 720652; active = well fitted curve in the direction sought with a large enough effect in the repeat runs; an effect the other way counts as inactive or inconclusive;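 also: compound exposure lasted 16 hr before ATP read; % is scaled to controls: 0 for no effect and ±100 for the full control effect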). The settings on record: RORgamma reporter cell line viability counter screen; series mostly up to 92.2 µM; activity change, negative = cytotoxicity: at the top concentration. Put shortly: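 Cytotoxicity counter screen: intracellular ATP (CellTiter-Glo luminescence) measured in the doxycycline-induced CHO RORE-luciferase reporter line after 16 hr compound exposure at 37 C, 5% CO2.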
As for `COP(=S)(OC)Oc1ccc(SC)c(C)c1`, the “activity change, negative = cytotoxicity” value was -11.4%.
Still for that read-out and setting: for `NCCc1ccc(O)cc1` the value was 0.201%; for `Nc1ccccc1`, -0.575%; for `Nc1ccccc1C(=O)O`, -7.75%.
The same measure, in the same setting: for `CC(C)NC(C)C` the value was 6.25%.
Still for that read-out and setting: the same measure for `COc1cc(OC)c(OC)cc1C=O`: -2.62%.

Test system in the next assay: not listed separately
As to the kind of experiment: qHTS assay for small molecule agonists of the antioxidant response element (ARE) signaling pathway measured by Nrf2-dependant transcriptional activity - cell viability counter screen (AID 720653; active = well fitted curve in the direction sought with a large enough effect in the repeat runs; an effect the other way counts as inactive or inconclusive; also: % is scaled to controls: 0 for no effect and ±100 for the full control effect). The following applies: ARE-bla HepG2 viability, CellTiter-Glo ATP luminescence, 16 h; stronger effect = lower value. In outline:
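Cytotoxicity counter screen: intracellular ATP quantified by CellTiter-Glo luminescence in the same ARE-bla HepG2 plates, after 16 h compound exposure and a 2 h beta-lactamase substrate step.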
On to `COP(=S)(OC)Oc1ccc(SC)c(C)c1`, for which the max response is -8.21% and -17%.
Still for that read-out and setting: for `NCCc1ccc(O)cc1` the value was 13.6%; for `Nc1ccccc1`, -9.58%.
As for `Nc1ccccc1C(=O)O`, the max response is 1.19%.
The same measure, in the same setting: for `CC(C)NC(C)C` the value was -19.4%; for `CC(C)(C)c1ccc(O)cc1`, -7.43%.
Still for that read-out and setting: the same measure for `COc1cc(OC)c(OC)cc1C=O`: 3.08%; for `Nc1nc(N)nc(NC2CC2)n1`: 14.5%.

The target in the next assay is T1, Hexokinase-4 (Homo sapiens) + Glucokinase regulatory protein (Homo sapiens) (UniProt P35557+Q14397). In words: qHTS assay for inhibitors of recombinant human GCK-GKRP interaction: Diaphorase-coupled assay (AID 743205). The following applies: G6PDH/diaphorase resorufin fluorescence; series mostly up to 57.5 µM; activity change, positive = activation: at the top concentration. In outline:
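Compounds pre-incubated 20 min with substrate, then 10 nM GST-GCK with 10 nM FLAG-GKRP added. GCK activity coupled via G6PDH and diaphorase to resorufin (5 mM glucose, 0.4 mM ATP, 0.15 mM NADP+, pH 7.6), read kinetically over 30 minutes at Ex 525/Em 590 nm.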
With `NCCc1ccc(O)cc1`, the “activity change, positive = activation” value was -0.137%.
`CC(C)(C)NCC(O)c1ccccc1Cl` (configuration not stated): the “activity change, positive = activation” value was -2.61%.
With `Cc1ncsc1CCCl`, the “activity change, positive = activation” value is -5.31%.

The next assay addresses T1, Hexokinase-4 (Homo sapiens) + Glucokinase regulatory protein (Homo sapiens). As to the kind of experiment: qHTS assay for inhibitors of recombinant human GCK-GKRP interaction: ADP-Glo assay (AID 743206).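 Also: plate controls were DMSO plus enzyme for no effect and no enzyme for full effect.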 The following applies: ADP-Glo luminescence, 60 min, 0% = vehicle-only wells with enzyme present; series mostly up to 76.9 µM; activity, positive = activation: at the top concentration. In outline: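 Pin-transferred compounds meet a 15 nM GST-GCK/15 nM FLAG-GKRP/2 uM S6P mix (dispense concentrations). ATP is then added to 0.4 mM final with 5 mM glucose, and the reaction runs 60 min at room temperature. ADP is quantified luminescently.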
`NCCc1ccc(O)cc1`: the “activity, positive = activation” value is 0.918%.
Consider `CC(C)(C)NCC(O)c1ccccc1Cl` (configuration not stated), for which the “activity, positive = activation” value was 1.81%.
Turning to `Cc1ncsc1CCCl`, the “activity, positive = activation” value is 1.33%.

For a further assay the target is unchanged. In words: qHTS assay for inhibitors of recombinant human GCK-GKRP interaction: HTRF assay (AID 743207).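 Also: 0% = DMSO with GCK present and -100% = DMSO wells lacking GCK.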 The following applies: recombinant GCK-GKRP HTRF binding, 60 min; series mostly up to 57.5 µM; activity change, negative = inhibition: at the top concentration. Put shortly: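 HTRF binding of 5 nM GST-GCK and 5 nM FLAG-GKRP with 2 uM S6P in pH 7.1 Hepes buffer (MgCl2, KCl, DTT, Tween 20, BSA). Anti-FLAG XL665 and anti-GST donor added, 60 min at room temperature; 665/615 nm read, normalized to with- and without-GCK controls.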
For the molecule `NCCc1ccc(O)cc1`, the “activity change, negative = inhibition” value is 16.2%.
On the same count and under the same terms, for `CC(C)(C)NCC(O)c1ccccc1Cl` (configuration not stated) the value was -2.9%.
On the same count and under the same terms, the same measure for `Cc1ncsc1CCCl`: 0.755%.

Test system in another assay: not listed separately
As to the kind of experiment: qHTS Assay for Identifying Gametocytocidal Compounds (AID 743244).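 Also: % is scaled to controls: 0 for no effect and ±100 for the full control effect; actives lower the fluorescent signal which means gametocytes are killed.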 The settings on record: P. falciparum 3D7 stage III-V gametocytes, alamarBlue, 72 h; max response: stronger effect = lower value. Put shortly:
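In this qHTS viability screen, late-stage 3D7 gametocytes are incubated with compound for 72 h, then with alamarBlue for 24 h; reduced resorufin fluorescence marks killing.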
As to `COP(=S)(OC)Oc1ccc(SC)c(C)c1`, the max response is -2.21%.
On the same count and under the same terms, for `NCCc1ccc(O)cc1` the value was -2.18% and 16.8%.
Same read-out and setting: the same measure for `Nc1ccccc1`: -6%; for `CCN[C@H](C)Cc1cccc(C(F)(F)F)c1`: 16.7%.
Still for that read-out and setting: for `CN1CCC[C@@H]1c1cccnc1` the value was 35%; for `Nc1ccccc1C(=O)O`, 3.13%; for `CC(C)NC(C)C`, 15.3%.
On to `COc1cc(CC(C)N)cc(OC)c1OC` (configuration not stated), for which the max response is 4.71%.
The same measure, in the same setting: the same measure for `CC(Cc1ccccc1)NCCn1cnc2c1c(=O)n(C)c(=O)n2C` (configuration not stated): -2.49%.
Still for that read-out and setting: the same measure for `COc1c2c(cc3c1OCO3)CCN(C)C2`: 7.33%; for `CC(C)(C)NCC(O)c1ccccc1Cl` (configuration not stated): -5.65% and 5.12%.
Take `CCOc1ccc(NS(=O)(=O)c2ccc(N)cc2)nn1`: the max response was 42.3%.
The same measure, in the same setting: for `CN(C)CCc1c[nH]c2cccc(OP(=O)(O)O)c12` the value was 13%.
Still for that read-out and setting: for `Cc1ncsc1CCCl` the value was 5.08% and 26.9%; for `CNCC(=O)c1ccc(O)c(O)c1`, 39.9%; for `COc1cc(OC)c(OC)cc1C=O`, 4.65%.
Consider `C[C@@H](N)[C@@H](O)c1ccccc1`, for which the max response is 12.7%.
Still for that read-out and setting: for `Nc1nc(N)nc(NC2CC2)n1` the value was -8.01%.
